Source: PubChem BioAssay AID624330 (Southern Research Specialized Biocontainment Screening …, 2012)
Hit rate of the full screen: of about 340,000 compounds, about 2,100 (0.62%) were called active.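 Rule for the calls: active = first-screen hits whose inhibition reached a set limit at any dose in the follow-up dose series; inconclusive = inhibition above the set first-screen limit but never retested; inactive = the rest.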 A selection follows. Results with a measured potency or affinity are listed apart.

Each molecule was assayed against Rac GTPase-activating protein 1 (Homo sapiens) (UniProt Q9H0H5) (assay: MgcRacGAP GTPase-activating activity inhibitors, confirmation, biochemical, ADP Hunter fluorescence, primary and confirmatory (AID 624330;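 note: fluorescence reports GDP produced by GAP-driven GTP hydrolysis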)). Conditions: MgcRacGAP-stimulated Rac1 GTP hydrolysis, at 30 µM, active compounds read high, GST-tagged Rac1 F28L mutant substrate.
Sequence of Rac GTPase-activating protein 1 (Homo sapiens) (Q9H0H5 whole entry, looked up): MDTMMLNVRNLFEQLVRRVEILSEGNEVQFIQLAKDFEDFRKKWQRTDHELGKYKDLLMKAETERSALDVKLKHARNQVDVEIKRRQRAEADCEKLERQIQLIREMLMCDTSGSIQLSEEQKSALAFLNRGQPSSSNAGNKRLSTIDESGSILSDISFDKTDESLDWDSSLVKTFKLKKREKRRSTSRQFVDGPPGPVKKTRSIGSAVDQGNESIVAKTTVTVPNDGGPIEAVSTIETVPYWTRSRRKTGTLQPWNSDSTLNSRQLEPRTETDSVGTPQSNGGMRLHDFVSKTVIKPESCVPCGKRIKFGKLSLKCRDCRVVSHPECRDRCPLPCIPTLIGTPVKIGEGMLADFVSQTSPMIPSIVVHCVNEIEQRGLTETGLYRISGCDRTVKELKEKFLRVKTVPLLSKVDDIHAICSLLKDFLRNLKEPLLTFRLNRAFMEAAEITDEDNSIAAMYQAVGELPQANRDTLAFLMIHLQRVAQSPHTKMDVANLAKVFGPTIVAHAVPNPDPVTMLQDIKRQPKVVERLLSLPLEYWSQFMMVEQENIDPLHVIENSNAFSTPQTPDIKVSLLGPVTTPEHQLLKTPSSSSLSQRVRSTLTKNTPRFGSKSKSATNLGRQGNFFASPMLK

inhibition, inactive:
CN(Cc1cccc(F)c1)C(=O)CSc1nnc(C2CC2)n1C1CC1 7.8%
CCOc1cc(C(=O)NCC(C)CN(C)C)cc(OCC)c1OCC (stereo unspecified) 1.39%
Cc1ccc(NS(=O)(=O)c2ccc(C)c(NC(=O)c3ccc(S(=O)(=O)N4CCCCCC4)cc3)c2)c(C)c1 11.6%
COc1ccc(CN2CCN(CC(=O)Nc3ccccc3C(=O)NC3CC3)CC2)cc1F 6.52%
CCCN(CCO)Cc1ccc2ccccc2c1 3.4%
CN(C)C(=O)CCc1ccc2c3c([nH]c2c1)[C@]1(C)[C@@H](C(=O)N2CCCCC2)C[C@H](CC(=O)NCc2cccc(C(F)(F)F)c2)C(=O)N1CC3 4.55%
CCOC(=O)CSC1=NC(=O)/C(=C/c2ccc(OC)cc2)S1 16.1%
CCOC(=O)CSC1=NC(=O)/C(=C/c2ccc(Br)cc2)S1 19.4%
CCN1C[C@@H]2[C@@H]3C(=O)N(Cc4ccccc4)C(=O)[C@@H]3[C@](Cc3ccccc3)(C1=O)N2C(=O)c1ccc(Cl)cc1 6.26%
COc1ccc(C(=O)CC(=O)C(=O)Nc2ccc(OC)c(Cl)c2)cc1 5.32%
CN(C(=O)CCc1nc(-c2ccccc2F)no1)c1ccccc1 -0.78%
COc1ccc(C(=O)/C(=C\c2ccco2)N2C=CC=CC2=C(C#N)C#N)cc1 4.05%
N#CC(C#N)=C1C=CC=CN1/C(=C\c1ccco1)C(=O)c1ccccc1 16.7%
N#CC(C#N)=C1C=CC=CN1/C(=C\c1ccccc1Cl)C(=O)c1ccccc1 17.8%
N#CC(C#N)=C1C=CC=CN1/C(=C\c1ccco1)C(=O)c1ccc(-c2ccccc2)cc1 15.6%
CCCCN(C(=O)c1cc(CN2C(=O)c3ccccc3C2=O)ccc1OC)c1c(N)n(CC(C)C)c(=O)[nH]c1=O 3.78%
O=C(Nc1cccc(Cl)c1Cl)C1CCN(c2ncccn2)CC1 7.84%
CC(=O)c1cccc(NC(=O)CSC(=O)c2ccccc2)c1 7.67%
CCN(CC)c1ccc(NC(=O)Nc2ccc(C(C)=O)cc2)cc1 10.2%
NC(=O)c1ccc(NC(=O)CSC(=O)c2ccccc2)cc1 8.91%
CCCCc1ccc(NC(=O)C2CCCC2)cc1 -0.66%
CCN(CC)c1ccc(/C=N/NC(=O)Nc2ccccc2)cc1 28.4%
CCOC(=O)C(Cc1ccccc1)C(=O)Nc1cccc(C)c1 (stereo unspecified) 1.33%
CCN(CC)c1ccc(NC(=S)NC(=O)C2CCC2)cc1 18%
CCOC(=O)C(Cc1ccccc1)C(=O)Nc1ccc(NC(=O)C(Cc2ccccc2)C(=O)OCC)cc1 (stereo unspecified) 4.48%
COC(=O)c1cc(OC)c(OC)cc1NC(=O)CCCCCN1C(=O)CCC1=O 5.93%
COc1ccc(CCC(=O)Nc2ccc(Cn3ccnc3)cc2)cc1 6.46%
Cn1c(CCc2ccccc2)n[nH]c1=S 4.25%
C=CCOCCN(CC)CC 6.71%
CC#CCCCC(=O)Nc1ccccc1C(=O)O 6.9%
CCCn1c(SCCc2ccccc2)nc2c1c(=O)[nH]c(=O)n2C -2.73%
CCN(CC)c1ccc(/C=N/NC(=O)c2ccc(Br)o2)cc1 14.9%
CCOc1ccc(NC(=O)COc2ccc(-n3cnnn3)cc2)cc1 6.31%
COC(=O)Cc1ccc(NC(=O)c2ccc(Br)o2)cc1 18.8%
CCOC(=O)c1ccc(NC(=O)COc2ccc(-n3cnnn3)cc2)cc1 11.5%
COc1cccc(C(=O)NCCS(=O)(=O)N2CCC3(CC2)OCCO3)c1 6.03%
CC(=O)CC(=O)Nc1cccc2c1CCCC2 5.33%
COC(=O)c1ccc(NCc2cc(O)ccc2O)cc1O 27%
COC(=O)c1cc(CNC(=O)c2ccc(O)c(Cl)c2)ccc1OC 2.78%
CNS(=O)(=O)c1ccc(C(=O)NCC(=O)NCC2COc3ccccc3O2)cc1 (stereo unspecified) 3.68%
O=C(Nc1ccccc1N1CCCC1)C1CCN(S(=O)(=O)c2ccccc2)CC1 2.86%
CC(C)OCCCNC(=O)CN1C(=O)/C(=C/c2ccccc2)Sc2ccccc21 -14.8%
Cc1ccc(-c2cc(C(=O)N(C)Cc3cnn(C)c3C)c3cc(Br)ccc3n2)cc1 7.31%
Cc1ccc(S(=O)(=O)Nc2ccc(N=Nc3ccc(O)cc3)cc2)cc1 21.7%
O=C1C(Cl)=C(Nc2ccc(O)cc2)C(=O)c2ccccc21 27.1%
O=C1C(O)=C(O)C(=O)c2ccccc21 -6.63%
Cc1ccc(S(=O)(=O)/N=C2\C=C(NS(=O)(=O)c3ccccc3)C(=O)c3ccccc32)cc1 2.77%
O[C@H]1C[C@H](c2ccccc2)N(Cc2cccs2)C[C@@H]1n1cc(-c2ccc(F)cc2)nn1 7.08%
Cc1[nH]c(=O)[nH]c(=O)c1S(=O)(=O)N1CCCC(C(=O)NCc2ccco2)C1 (stereo unspecified) 4.98%
COc1ccc(C=NNc2nc3ccccc3s2)cc1 2.73%
COc1cc(/C=N/Nc2nc3ccccc3s2)cc([N+](=O)[O-])c1O 8.67%
Oc1ccccc1C=NNc1nc2ccccc2s1 4.1%
COc1cc(/C=N/Nc2nc3ccccc3s2)ccc1OC(=O)c1ccccc1F 4.55%
Brc1csc(/C=N/Nc2nc3ccccc3s2)c1 8.54%
COc1cc(OC)cc(C(=O)Oc2ccc(/C=N/Nc3nc4ccccc4s3)cc2OC)c1 12.4%
COc1ccc(OC)c(C(=O)COC(=O)c2ccc(C)o2)c1 13%
Cc1ccc2c(c1)C1CC(C)(O2)N(c2cccc(C(=O)NC3CCN(Cc4ccccc4)CC3)c2)C(=O)N1 (stereo unspecified) 3.74%
O=C(CSc1ncnc2sc3c(c12)CCCC3)NC1CCS(=O)(=O)C1 (stereo unspecified) 12.7%
CCN(CC(=O)Nc1ccc(S(=O)(=O)N2CCCC2)cc1)Cc1ccccc1 1.79%
Cc1ccc(C)c(-n2cc(CNCCc3cnccn3)c(-c3ccccc3)n2)c1 12.1%
Cc1cc(OC(C)C(=O)NCc2ccccn2)c2c(C)cc(=O)oc2c1 (stereo unspecified) 0.55%
CC(=O)Nc1ccc2ccc3cccc4ccc1c2c34 6.5%
CC(=O)Nc1cccc2ccc(O)cc12 -6.95%
Brc1ccc(-c2ncc3ccccn23)cc1 14.6%
c1ccc(-c2ncc3ccccn23)cc1 12%
COc1cc(OC)cc(-c2ncc3ccccn23)c1 29.5%
COc1ccc(-c2ncc3ccccn23)cc1 14.9%
Clc1ccc(-c2ncc3ccccn23)cc1 6.65%
Fc1ccc(-c2ncc3ccccn23)cc1 -4.81%
CCN(CC)C(=O)[C@H]1CC(CC(=O)NC(C)(C)C)C(=O)N2CCc3c([nH]c4ccccc34)[C@]12C (stereo partly specified) 6.38%
O=C(Nc1ccon1)Nc1ccc(Cl)cc1Cl 2.26%
Cc1ccc(-c2nc3ncccc3o2)cc1NC(=O)CC(C)C 4.77%
CC(NC(=O)NC1CCCCC1)C(c1cccs1)N1CCN(C)CC1 (stereo unspecified) 1.37%
COc1ccc(CNC(=O)Cn2cc([N+](=O)[O-])nc2C)cc1 2.29%
O=C(CN1C(=O)C2CCCCC2C1=O)N1CCN(c2ncccn2)CC1 (stereo unspecified) 5.06%
O=C(O)CCC(=O)N1CCN(c2ncccn2)CC1 1.98%
COc1ccc2c(C)cc(=O)sc2c1 5.61%
O=C(Nc1cccc(NC(=O)c2ccccc2)n1)c1ccccc1 8.99%
O=C(CN1CCCCC1)Nc1ccc(S(=O)(=O)NC2CCCCC2)cc1 5.84%
Cc1cc(NC(=O)CN2CCCCCCC2)no1 18%
CC1CCN(CC(=O)Nc2ccc(S(=O)(=O)N3CCC(C)CC3)cc2)CC1 23%
CCN1CCN(CC(=O)Nc2cc(C)on2)CC1 29.4%
Cc1cc(NC(=O)CN2CCCC(C)C2)no1 (stereo unspecified) 20.7%
Cc1cc(NC(=O)CN2CCCCC2)no1 22.2%
COc1ccc(S(=O)(=O)N2CCOCC2)cc1C(=O)N(C)CCOc1ccc(Cl)cc1 6.35%
O=C1C2C3C=CC(O3)C2C(=O)N1Cc1ccncc1 (stereo unspecified) 1.25%
CN(CC1COc2ccccc2O1)C(=O)c1ccc(Cl)c(S(=O)(=O)N2CCCCCC2)c1 (stereo unspecified) 7.88%
COc1ccc(-c2csc(Nc3ccc(S(=O)(=O)Nc4cc(C)on4)cc3)n2)cc1 11.9%
CC(=O)Nc1ccc(Nc2nc(-c3cc4ccccc4oc3=O)cs2)cc1 4.39%
NS(=O)(=O)c1ccc(Nc2nc(-c3ccc4ccccc4c3)cs2)cc1 -0.69%
Nc1ccc(Nc2nc(-c3cc4ccccc4oc3=O)cs2)cc1 47.4%
COc1ccc(-c2csc(Nc3ccc(S(N)(=O)=O)cc3)n2)cc1 15.2%
Cc1cc(NS(=O)(=O)c2ccc(Nc3nc(-c4ccc(C)c(C)c4)cs3)cc2)no1 12.2%
CC(=O)Nc1ccc(-c2csc(Nc3ccc(S(N)(=O)=O)cc3)n2)cc1 -2.9%
Oc1ccc(-c2csc(Nc3ccc4c(c3)OCO4)n2)c(O)c1 10.8%
Cc1cc(=O)[nH]c(N/N=C/c2c(C)nn(-c3ccccc3)c2Cl)n1 0.59%
